# Laboratory results as given in PubChem BioAssay.
# A number with no mark means an inactive call. For some assays here: Measured potencies and affinities stand elsewhere. Active and inactive are the calls of the source. Unless noted, no rule for the calls is given here.
# Experiments:
# [1] = antimalarial activity against Dd2 strain (AID 2302;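 active = growth inhibition above 50% at the single 2 µM test dose, taken to imply half-maximal potency below 2 µM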;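 also: 0% = DMSO untreated growth and 100% = chloroquine plus artemisinin killed control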); conditions: P. falciparum Dd2 in RBCs, LDH growth readout, 72 h; at 2 µM; stronger effect = higher value
# [2] = human hepatoma cell viability loss – ATP luminescence, cytotoxicity control for P. falciparum antimalarial project, primary screen (AID 2303;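 active = inhibition above 50%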;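 also: 0% = DMSO wells and 100% = digitonin-killed cells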); conditions: HepG2 viability, 24-48 h, at 10 µM, stronger effect = higher value
# [3] = target: L-lactate dehydrogenase (Plasmodium falciparum (isolate CDC / Honduras)) (UniProt Q27743); assay: PfLDH activity inhibition – cell lysate, 3D7 strain, counter-screen for P. falciparum growth inhibition project (AID 2304);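 also: 0% = vehicle and 100% = reference inhibitor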; conditions: P. falciparum 3D7 crude extract, LDH APAD/NBT absorbance; at 2 µM; stronger effect = higher value
# Chain of L-lactate dehydrogenase (Plasmodium falciparum (isolate CDC / Honduras)) (Q27743 whole entry, looked up): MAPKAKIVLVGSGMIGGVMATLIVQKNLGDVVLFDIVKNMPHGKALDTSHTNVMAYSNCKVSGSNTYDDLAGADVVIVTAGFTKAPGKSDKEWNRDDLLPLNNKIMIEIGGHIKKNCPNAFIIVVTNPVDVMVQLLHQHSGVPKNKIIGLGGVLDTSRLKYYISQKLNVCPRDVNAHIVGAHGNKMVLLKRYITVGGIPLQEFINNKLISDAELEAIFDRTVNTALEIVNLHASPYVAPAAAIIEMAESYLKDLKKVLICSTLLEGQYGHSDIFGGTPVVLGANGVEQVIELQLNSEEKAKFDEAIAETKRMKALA
# [4] = inhibition of 3D7 malaria parasite growth – strain 3D7 (AID 2306);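 also: 0% = DMSO wells and 100% = chloroquine plus artemisinin control wells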; conditions: P. falciparum 3D7 erythrocytic growth, LDH absorbance, 72 h; at 2 µM; stronger effect = higher value
# [5] = target: Calcium-dependent protein kinase 1 (Plasmodium falciparum (isolate 3D7)) (UniProt P62344); assay: PfCDPK1 kinase inhibitors, biochemical, TCAMS library (AID 1159585; cut-off not given, nearly all actives have IC50 up to about 0.98 µM;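 also: inhibitors leave more ATP so luminescence rises with inhibition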); conditions: recombinant PfCDPK1, Kinase-Glo ATP depletion luminescence
# Chain of Calcium-dependent protein kinase 1 (Plasmodium falciparum (isolate 3D7)) (P62344 whole entry, looked up): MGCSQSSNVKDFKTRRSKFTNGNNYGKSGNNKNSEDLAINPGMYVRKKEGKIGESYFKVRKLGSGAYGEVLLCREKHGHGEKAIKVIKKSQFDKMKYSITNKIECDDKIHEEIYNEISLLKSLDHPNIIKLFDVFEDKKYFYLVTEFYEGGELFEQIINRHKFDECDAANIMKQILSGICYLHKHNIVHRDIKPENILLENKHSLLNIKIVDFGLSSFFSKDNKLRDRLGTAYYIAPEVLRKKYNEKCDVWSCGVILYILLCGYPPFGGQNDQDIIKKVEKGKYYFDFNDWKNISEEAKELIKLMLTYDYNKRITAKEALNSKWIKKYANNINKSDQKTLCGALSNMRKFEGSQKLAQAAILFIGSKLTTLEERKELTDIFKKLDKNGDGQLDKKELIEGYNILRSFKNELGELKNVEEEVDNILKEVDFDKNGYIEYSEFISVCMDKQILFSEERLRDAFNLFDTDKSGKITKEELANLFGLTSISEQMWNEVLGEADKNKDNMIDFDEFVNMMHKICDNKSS
# [6] = target: Plasmodium falciparum protein kinase 6 (PK6, PF3D7_1337100) (UniProt Q8IDW1); assay: PfPK6 kinase inhibitors, biochemical, TCAMS library (AID 1159586); conditions: recombinant PfPK6, Kinase-Glo ATP depletion luminescence
# Chain of Plasmodium falciparum protein kinase 6 (PK6, PF3D7_1337100) (Q8IDW1 1-305): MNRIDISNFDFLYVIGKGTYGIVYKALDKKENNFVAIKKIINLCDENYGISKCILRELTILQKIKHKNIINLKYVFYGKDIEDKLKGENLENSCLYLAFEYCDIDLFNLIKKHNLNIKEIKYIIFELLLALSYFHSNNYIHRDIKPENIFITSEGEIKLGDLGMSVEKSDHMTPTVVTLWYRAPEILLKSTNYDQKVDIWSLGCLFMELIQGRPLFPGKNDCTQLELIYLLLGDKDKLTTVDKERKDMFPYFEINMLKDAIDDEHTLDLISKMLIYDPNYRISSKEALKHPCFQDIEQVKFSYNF
# [7] = target: Protein kinase 7 (PK7), Plasmodium falciparum 3D7 (PF3D7_0213400) (UniProt Q7YTF7); assay: inhibition of Plasmodium PK7 catalytic activity – biochemical, TCAMS antimalarial set, Kinase-Glo luminescence (AID 1159587); conditions: recombinant PfPK7, Kinase-Glo ATP depletion luminescence
# Chain of Protein kinase 7 (PK7), Plasmodium falciparum 3D7 (PF3D7_0213400) (Q7YTF7 1-343): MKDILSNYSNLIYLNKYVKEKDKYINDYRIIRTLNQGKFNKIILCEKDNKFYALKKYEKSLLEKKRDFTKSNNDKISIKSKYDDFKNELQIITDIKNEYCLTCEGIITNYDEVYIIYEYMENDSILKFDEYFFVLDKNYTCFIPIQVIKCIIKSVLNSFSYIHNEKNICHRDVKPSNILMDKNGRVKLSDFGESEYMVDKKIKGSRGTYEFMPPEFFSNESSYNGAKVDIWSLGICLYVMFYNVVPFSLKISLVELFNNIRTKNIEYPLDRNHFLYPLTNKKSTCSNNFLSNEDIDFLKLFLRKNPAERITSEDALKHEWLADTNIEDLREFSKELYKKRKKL
# [8] = target: Calcium-dependent protein kinase 4 (Plasmodium falciparum (isolate 3D7)) (UniProt Q8IBS5); assay: PfCDPK4 kinase inhibitors, biochemical, TCAMS library (AID 1159588; cut-off not given, nearly all actives have IC50 up to about 0.91 µM); conditions: recombinant PfCDPK4, Kinase-Glo ATP depletion luminescence
# Chain of Calcium-dependent protein kinase 4 (Plasmodium falciparum (isolate 3D7)) (Q8IBS5 whole entry, looked up): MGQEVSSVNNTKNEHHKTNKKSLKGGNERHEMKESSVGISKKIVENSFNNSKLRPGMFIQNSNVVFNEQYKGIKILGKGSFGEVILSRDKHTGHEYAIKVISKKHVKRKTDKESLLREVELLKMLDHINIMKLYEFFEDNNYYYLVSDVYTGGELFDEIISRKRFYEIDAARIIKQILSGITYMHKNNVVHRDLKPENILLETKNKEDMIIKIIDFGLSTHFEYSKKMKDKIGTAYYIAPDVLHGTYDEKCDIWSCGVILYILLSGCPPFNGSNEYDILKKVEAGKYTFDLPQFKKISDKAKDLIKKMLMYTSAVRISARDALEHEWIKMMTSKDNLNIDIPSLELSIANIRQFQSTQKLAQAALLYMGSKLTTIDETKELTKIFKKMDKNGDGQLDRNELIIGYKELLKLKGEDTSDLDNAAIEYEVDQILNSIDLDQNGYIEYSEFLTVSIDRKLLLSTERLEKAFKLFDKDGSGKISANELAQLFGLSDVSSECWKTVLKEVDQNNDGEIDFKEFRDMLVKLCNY
SMILES,growth inhibition [1],inhibition [2],inhibition [3] [%],growth inhibition [4],outcome [5],outcome [6],outcome [7],outcome [8]
CCC(C)CNC(=O)CN1CN(c2ccccc2)C2(CCN(C(=O)c3ccc(Br)cc3)CC2)C1=O (stereo not given),88% (active),10%,-2,88% (active),inactive,inactive,inactive,inactive
CCCCCC(C)c1cc(O)c2c(c1)OC(C)(C)C=C2C1=CCN(Cc2ccccc2)CC1 (stereo not given),96% (active),13%,-5,96% (active),inactive,inactive,inactive,inactive
c1ccc(OCCCCN2CCCCC2)cc1,1%,2%,-11,95% (active),inactive,inactive,inactive,inactive
CCNc1cc(C(=O)N[C@@H](Cc2ccccc2)[C@H](O)CNCc2ccc3c(c2)OCCO3)cc(N2CCCCS2(=O)=O)c1,45%,-1%,-1,95% (active),inactive,inactive,inactive,inactive
CC(C)n1cc(CN2CCCC(C(=O)Nc3cccc(-c4cc5ccccc5[nH]4)c3)C2)cn1 (stereo not given),65% (active),34%,-3,96% (active),inactive,inactive,inactive,inactive
Cc1ccccc1OCC(=O)Nc1ccc(-c2nc3cc4ccccc4cc3[nH]2)cc1,51% (active),24%,2,102% (active),inactive,inactive,inactive,inactive
O=C1NC(c2ccc(N3CCCCCC3)cc2)Nc2ccccc21 (stereo not given),96% (active),19%,0,96% (active),inactive,inactive,inactive,inactive
CSc1nccc(-c2ccc3ccnc(N)c3c2)n1,98% (active),30%,0,101% (active),inactive,inactive,inactive,inactive
CCCCCN1CCCN(Cc2cccc(NC(=O)c3ccc4ccccc4c3)c2)CC1,16%,27%,-5,86% (active),inactive,inactive,inactive,inactive
Cc1nc2nc(N)nc(N)c2c(C)c1Cc1cccc(C(F)(F)F)c1,23%,65% (active),-2,89% (active),inactive,inactive,inactive,inactive
COc1ccc2nccc([C@@H](O)CN3CCC(NCc4nc5c(C#N)cccc5[nH]4)CC3)c2c1,9%,-3%,-5,96% (active),inactive,inactive,inactive,inactive
CC(C)CCN1CCCN(Cc2ccc(C(=O)Nc3ccc(F)c(F)c3)cc2)CC1,27%,36%,5,88% (active),inactive,inactive,inactive,inactive
CC(=O)Nc1ccc(C#Cc2ccc(-c3c(C)[nH]c(C)c(Cl)c3=O)cc2)cc1,78% (active),-3%,-7,90% (active),inactive,inactive,inactive,inactive
c1cc(-c2ccc(CNCCCN3CCOCC3)cc2)cc(-c2nc3ccccc3[nH]2)c1,-1%,26%,-2,100% (active),inactive,inactive,inactive,inactive
COc1ccc(-n2ccnc2SCC(=O)Nc2cc(C(F)(F)F)ccc2Cl)c(OC)c1,76% (active),0%,-8,98% (active),inactive,inactive,inactive,inactive
Cc1n[nH]c(C)c1C1CCN(CC2CCC(NC(=O)/C=C/c3ccc(Cl)c(Cl)c3)CC2)CC1 (stereo not given),53% (active),15%,3,101% (active),inactive,inactive,inactive,inactive
CC1CN(C(=O)c2sc3ccccc3c2Cl)CC(C)O1 (stereo not given),98% (active),-5%,3,101% (active),inactive,inactive,inactive,inactive
O=C(Cc1cccc(Cl)c1)Nc1cccc(-c2c[nH]c3nc(Nc4cccc(O)c4)ncc23)c1,74% (active),23%,3,100% (active),inactive,inactive,inactive,inactive
NC(=O)c1sc(-n2cnc3ccccc32)cc1OCc1ccccc1[N+](=O)[O-],46%,10%,-2,99% (active),inactive,inactive,inactive,inactive
NC(N)=NC(=O)Nc1ccc(Cl)c(Cl)c1,13%,29%,1,95% (active),inactive,inactive,inactive,inactive

SMILES,growth inhibition [1],inhibition [2],inhibition [3] [%],growth inhibition [4],outcome [5],outcome [6],outcome [7],outcome [8]
CN(CCCc1c[nH]c2ccccc12)CC1CCN(C(=O)/C=C/c2ccc(Cl)c(Cl)c2)CC1,25%,37%,-1,99% (active),inactive,inactive,inactive,inactive
COc1cc2nc(Nc3ccc(N4CCOCC4)cc3)nc(N)c2cc1OC,10%,8%,-3,95% (active),inactive,inactive,inactive,inactive
N#Cc1cccc([C@H](O)[C@@H]2CN(CCC3CCCCC3)CC[C@@]2(O)c2ccccc2)c1,100% (active),-5%,3,98% (active),inactive,inactive,inactive,inactive
O=C(Nc1cc(F)cc(F)c1)N1CCOC(CCN2CCC3(CCc4ccccc43)CC2)(c2ccc(Cl)c(Cl)c2)C1 (stereo not given),86% (active),32%,4,100% (active),inactive,inactive,inactive,inactive
CCc1ccc(C2=Nn3c(nnc3-c3cccs3)SC2)cc1,20%,9%,0,93% (active),inactive,inactive,inactive,inactive
COc1ccc2nc(-c3ccc(C(=O)NCCCN4CCN(c5cc(Cl)ccc5OC)CC4)cc3OC)[nH]c2c1,24%,-5%,1,101% (active),inactive,inactive,inactive,inactive
O=C(NCC1CCN(C/C=C/c2ccccc2)CC1)Nc1ccc(Oc2ccccc2)cc1,11%,40%,-3,83% (active),inactive,inactive,inactive,inactive
CC(C)(C)OC(=O)NCc1ccc(Nc2nnc(-c3cccc(OCC(=O)NCc4cc(C(F)(F)F)cc(C(F)(F)F)c4)c3)o2)cc1,19%,32%,1,90% (active),inactive,inactive,inactive,inactive
Nc1c2c(nc3ccc(NC(=O)CCCc4ccccc4)cc13)CCCC2,42%,73% (active),-1,101% (active),inactive,inactive,inactive,inactive
COc1cc(NC(=O)c2cc([N+](=O)[O-])ccc2NC(=O)CNC2CCCC(C)C2C)cc(OC)c1 (stereo not given),80% (active),21%,4,97% (active),inactive,inactive,inactive,inactive
COc1cc2c(cc1C(F)(F)F)N(C(=O)Nc1cc(OC(F)(F)F)cc(-c3cccnc3)c1)CC2,49%,55% (active),-3,100% (active),inactive,inactive,inactive,inactive
Cc1ccccc1C1CCN(C2CCC(NC(=O)c3cc(-c4ccc(Cl)cc4)cs3)CC2)CC1 (stereo not given),100% (active),99% (active),-2,101% (active),inactive,inactive,inactive,inactive
Clc1ccc(Nc2nc(-c3ccccn3)cs2)nc1,90% (active),36%,-1,95% (active),inactive,inactive,inactive,inactive
COc1cc(-c2nc(-c3ccccc3)c(-c3ccc([N+](=O)[O-])cc3)[nH]2)cc(OC)c1O,56% (active),7%,-3,98% (active),inactive,inactive,inactive,inactive
COc1cc(Nc2nccc(N3CCC(NC(=O)c4cc5ccccc5s4)C3)n2)cc(OC)c1OC (stereo not given),50% (active),2%,2,96% (active),inactive,inactive,inactive,inactive
Cc1ccc2c(OCCN3CCC(Cc4cc5c(cc4F)OCC(=O)N5)CC3)cc(F)cc2n1,71% (active),27%,3,100% (active),inactive,inactive,inactive,inactive
Cc1cc(N[C@@H](Cc2ccccc2)C(=O)NCCCOC(C)C)nc(NCCc2ccc(F)cc2)n1,36%,15%,0,101% (active),inactive,inactive,inactive,inactive
CCCCCCCCc1c(C)[nH]c(C)c(Cl)c1=O,95% (active),-4%,-3,96% (active),inactive,inactive,inactive,inactive
N#Cc1ccc2c(c1)CCN(CCCn1c(-c3ccc4ccccc4c3)nc3ccncc31)CC2,97% (active),38%,4,102% (active),inactive,inactive,inactive,inactive
COc1ccccc1C(C)NCC(=O)Nc1ccccc1Sc1ccccc1 (stereo not given),7%,-7%,-1,89% (active),inactive,inactive,inactive,inactive
